Screening data deposited in PubChem by several laboratories.
Mtb BioA inh: inhibitors of Mycobacterium tuberculosis BioA enzyme; inhibition, % at 9.99 µM; actives 0.096% (n = 360,000); AID 602481; purified M. tuberculosis BioA enzyme, plate reader; in the data active = inhibition above about 40%
FadD28 binding: blocks FadD28 binding to the bisubstrate probe | fluorescence polarization | actives 0.22% (n = 360,000) | inhibition, % at 12.5 µM; in the data active = inhibition above about 8.5%, passing the limit was not always enough
Mtb hypoxia rep: inhibitors of hypoxia-regulated fluorescent reporter in Mycobacterium tuberculosis. M. tuberculosis hypoxia-regulated fluorescent reporter, fluorescence. fluorescence inhibition, % (concentration not given with the values). actives 0.1% (n = 300,000). AID 1159583; in the data active = fluorescence inhibition mostly above about 23%, no sharp cut-off; inactive = mostly below about 17%
SARS 3CLpro inh: SARS-CoV 3CLpro protease inhibition; P0C6X7; actives 0.14% (n = 290,000); inhibition, % at 6 µM; recombinant SARS-CoV 3CLpro, quenched FRET peptide cleavage; in the data active = inhibition above about 12%
DUSP3 inh: inhibitors of human VHR1 phosphatase (DUSP3). recombinant VHR phosphatase, pNPP absorbance. actives 0.52% (n = 290,000). AID 1654. inhibition, % at 13.3 µM. P51452; in the data active = inhibition above about 50%
Target sequence (P51452 whole entry, looked up): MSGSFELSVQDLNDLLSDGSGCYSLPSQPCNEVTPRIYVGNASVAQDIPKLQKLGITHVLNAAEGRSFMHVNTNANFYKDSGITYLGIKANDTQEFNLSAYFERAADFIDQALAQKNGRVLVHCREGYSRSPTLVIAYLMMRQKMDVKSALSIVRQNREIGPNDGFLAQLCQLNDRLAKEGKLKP
Numbers stand for hits; - = inactive; . = not tested or not shown. Only some compounds are listed: those with a hit (about 0.7% of all), similar ones and a draw of the others.

SMILES	Mtb BioA inh	FadD28 binding	Mtb hypoxia rep	SARS 3CLpro inh	DUSP3 inh
CN1CCN(CC(=O)N2N=C(c3cccs3)CC2c2ccco2)CC1 (centres undefined)	-	-	-	-	-
Cc1ccc(SCc2cc(=O)c3c(=O)n(-c4ccccc4)[nH]c3[nH]2)cc1	-	16.6	-	-	-
Cc1ccc(NC(=S)Nc2ccc(OC(F)F)c(Cl)c2)cc1Cl	-	-	-	-	-
O=C(Nc1cccc(O)c1)c1cccc(NC(=O)c2cccs2)c1	-	-	54	-	-
Cc1cc(-c2nn(-c3ccccc3F)cc2CN2CCCC(O)C2)c(C)s1 (centres undefined)	-	-	-	-	53
O=C(Nc1cccc(F)c1)c1c(O)c2ccccc2[nH]c1=O	-	-	-	-	50
Cc1[nH]n(-c2ncc(-c3ccccc3)s2)c(=O)c1C(c1ccc(Cl)cc1)C(C#N)C#N (centres undefined)	.	8.6	-	-	-
CC1=NN(/C(=N/c2nnc(C)s2)Nc2ccccc2)[C@H](c2cccc3ccccc23)S1	.	.	-	.	.
CC(NC(=S)Nc1ccc(OC(F)F)c(Cl)c1)C(C)(C)C (centres undefined)	-	-	27.8	-	-
CN(c1cccc(Cl)c1)S(=O)(=O)c1cccc(C(=O)Nc2nc3ccccc3[nH]2)c1	.	-	-	-	51.3
Oc1ccccc1CNc1cccc2cccnc12	.	-	-	-	-
COc1ccc(CCn2c(=N)c(C(=O)NCc3ccco3)cc3c(=O)n4ccccc4nc32)cc1OC	.	-	-	.	.
Cc1ccc(C(C)NC(=O)c2ccc3c(c2)OCCO3)cc1C (centres undefined)	-	-	-	-	55
CCn1c(SCC(=O)NN=CC=Cc2ccco2)nc2ccccc21	.	.	-	.	.
O=C1NC(=O)N(Cc2ccc(F)cc2)C(=O)/C1=C\c1ccoc1	-	10.7	.	-	-
CCn1c(SCC(=O)N(C)c2ccccc2)nc2c([nH]c3ccccc32)c1=O	-	-	-	-	53
COc1cccc(C(C(=O)NC2CCCC2)N(Cc2cccnc2)C(=O)Cc2cccs2)c1 (centres undefined)	-	-	-	-	50.4
CC(C(=O)O)C1C[C@@]1(C)C(NC(=O)OCc1ccccc1)c1ccccc1 (some centres undefined)	.	.	-	.	.
N/C(Cc1ccc([N+](=O)[O-])cc1)=N\OC(=O)c1ccccc1F	.	-	.	-	57
O=C(O)/C=C\C(=O)Nc1ccc(N2CCN(c3cccc(Cl)c3)CC2)cc1	.	-	-	-	57.4
CCOC(=O)C(C#N)=CNc1ccccc1NS(=O)(=O)c1cccc(C(C)=O)c1	.	.	-	.	.
N#CC(C#N)=NNc1ccc(S(N)(=O)=O)cc1	-	25.0	.	-	-
COc1cccc2c1C(=O)c1c(O)c3c(c(O)c1C2=O)C[C@@](O)(C(=O)CO)C[C@@H]3O[C@H]1C[C@H](N)[C@@H](O)[C@H](C)O1	-	64	.	.	.
CCC1=Nc2cc(C(=O)NCCN3CCCC3)ccc2Sc2ccccc21	-	-	-	-	58
CCOC1OC(C(=O)N2CCN(Cc3ccc4c(c3)OCO4)CC2)=CC(c2ccccc2)C1CCCO (centres undefined)	.	.	-	.	.
SMILES	Mtb BioA inh	FadD28 binding	Mtb hypoxia rep	SARS 3CLpro inh	DUSP3 inh
COC(=O)c1nc(N)sc1C(C)C	.	-	-	-	53
COc1ccc(NC(=O)c2ccccc2[N+](=O)[O-])cc1	-	-	-	-	55
CCC1CCCCN1CCCNC(=O)Cn1cc2c(n1)-c1c(oc(C(=O)N3CCCC3)c1C)CC2 (centres undefined)	.	-	-	-	55.5
O=C(COC(=O)c1cccnc1)Nc1ccc(F)cc1	-	-	-	-	-
O=C(O)CSC(C(=O)Nc1ccc(C(F)(F)F)cc1)c1ccccc1 (centres undefined)	-	10.0	-	-	-
CC(=NNC(=O)c1cccc(O)c1)c1cccc(NC(=O)c2ccc(F)cc2)c1	.	.	-	.	.
CCCCNC(=S)NNc1c(Cl)cc(Cl)cc1Cl	-	-	-	-	51.3
CC(C)N1CCc2c(sc(NC(=O)c3cc4cc([N+](=O)[O-])ccc4s3)c2C(N)=O)C1	-	14.5	-	-	-
COc1ccc(CCNC(=O)c2ccccc2)cc1	-	-	.	-	-
O=C(O)c1cc(-c2ccc(/C=C3/SC(=S)N(Cc4ccccc4)C3=O)o2)ccc1Cl	-	28	-	-	-
CN=c1scc(-c2ccc(F)cc2)n1/N=C/c1ccc(O)c(O)c1	.	37.1	.	-	-
CCCN1CCN(C(=O)c2ccc(CS(=O)c3ccc(Cl)cc3)o2)CC1 (centres undefined)	-	-	-	-	57
O=C(CN1C(=O)CSc2ccc(S(=O)(=O)N3CCCCC3)cc21)NCc1ccccc1Cl	-	-	-	-	55.6
CCCCN(C(=O)c1ccco1)c1c(N)n(CCC)c(=O)[nH]c1=O	-	-	28.1	.	.
O=C1CCCC(=NNC(=O)c2ccc(NS(=O)(=O)c3ccc(Br)cc3)cc2)C1	.	.	-	.	.
COc1cccc2c1C(=O)c1c(O)c3c(c(O)c1C2=O)C[C@@](O)(C(C)=O)C[C@@H]3O[C@H]1C[C@H](N)[C@H](O)[C@H](C)O1	-	68	.	-	-
c1cncc(Nc2nc(-c3cccnc3)cs2)c1	.	-	-	-	-
CCC1CCCCN1CCCNC(=O)CCC(=O)N1CC(C)Oc2ccccc21 (centres undefined)	-	-	-	-	52.8
O=c1c(O)cccc2cc(O)c(O)c(O)c12	-	16.0	-	-	.
CC(=NNC(=O)c1ccco1)c1ccc(C(=O)O)s1	.	.	-	.	.
CC1CN(C(C)CO)C(=O)Cc2cc(NS(=O)(=O)c3ccccc3)ccc2OC1CN(C)Cc1ccc(-c2ccccc2)cc1 (centres undefined)	.	.	-	.	.
CCOP(=O)(OCC)/C(C#N)=C/c1cc(OC)ccc1OC	-	-	-	-	52.4
Cc1ccc(C2C3C(=O)N(C)C(=O)C3[C@]3(C)C(=O)N(Cc4ccccc4)CC(=O)N23)o1 (some centres undefined)	.	.	-	.	.
CNCCNCC(Cc1cccc2ccccc12)NCCc1ccccc1 (centres undefined)	.	.	-	.	.
CCOC(=O)C=CC(=O)OCC(=O)Nc1ccc(Cl)cn1	.	.	-	.	.
SMILES	Mtb BioA inh	FadD28 binding	Mtb hypoxia rep	SARS 3CLpro inh	DUSP3 inh
COc1ccccc1Oc1ccnc2cc(Cl)ccc12	-	-	-	-	58
CCOc1ccc2[nH]c(SCC(=O)OC)c([N+](=O)[O-])c2c1	.	-	-	-	-
COc1ccc(/C=C/C(=O)Oc2cccc(C=NNC(=O)c3cccc(F)c3)c2)cc1	.	.	-	.	.
CC(O)Cc1cn(C(CCCCN)C(=O)N2CCNCC2)nn1 (centres undefined)	.	.	-	.	.
C=CCC(CC(=O)NC(CO)Cc1ccccc1)C(=O)NCC(OC(=O)C(CC=C)Cc1ccc(F)cc1)c1ccccc1 (centres undefined)	.	.	-	.	.
CC1CN(C(=O)CCC(=O)NCCCc2ccccc2)c2ccccc2O1 (centres undefined)	-	-	-	-	-
O=C(c1ccccc1)N1CCC(c2nc3c(nnn3Cc3ccco3)c(=O)[nH]2)CC1	-	-	-	-	50
O=C1CCC(CN(Cc2ccccn2)Cc2nc(Cc3cccc(C(F)(F)F)c3)no2)N1 (centres undefined)	.	.	-	.	.
O=C(Nc1ccc(-n2cnnn2)cc1)C1CCCN1C(=O)NC1CCCCC1 (centres undefined)	-	-	-	-	-
CCCCCCCCCCCCCCCCn1cc[n+](C)c1	.	48.8	-	-	-
CCn1c(SCC(=O)N2c3ccccc3CCc3ccccc32)nnc1-c1ccc(OC)cc1	-	-	-	-	55
O=C(O)COc1ccccc1C=NNC(=O)CNC(=O)c1ccco1	.	.	-	.	.
CO[C@@]1(NC(=O)C2SC(=C(C(N)=O)C(=O)O)S2)C(=O)N2C(C(=O)O)=C(CSc3nnnn3C)CSC21 (some centres undefined)	.	.	-	.	.
CCn1c(=O)n(CC)c2cc(N3CCCC3)c(NC(=O)c3ccccc3OC)cc21	-	-	-	-	52.2
